# The list is not random: actives were taken first. Their share in the collection is about 3.1%.
# MEKK3 PB1 HTS: raises or lowers MEK5 binding to the human MEKK3 PB1 domain; 290,000 tested, 1.4% active; binding response (% of control), % at 10 µM; bead-based flow cytometry, Alexa488-MEK5 binding to MEKK3; actives lie on both sides; 0 = blocked by unlabeled MEK5, 100 = vehicle; AID 1529; Q99759;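 active = binding response more than 3 SD above or below the average of its plate-row segment, actives on both sides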;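 also: Alexa488 bead fluorescence after subtracting the streptavidin-only scavenger bead signal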
# Target sequence (Q99759 whole entry, looked up, the tested form may be a part): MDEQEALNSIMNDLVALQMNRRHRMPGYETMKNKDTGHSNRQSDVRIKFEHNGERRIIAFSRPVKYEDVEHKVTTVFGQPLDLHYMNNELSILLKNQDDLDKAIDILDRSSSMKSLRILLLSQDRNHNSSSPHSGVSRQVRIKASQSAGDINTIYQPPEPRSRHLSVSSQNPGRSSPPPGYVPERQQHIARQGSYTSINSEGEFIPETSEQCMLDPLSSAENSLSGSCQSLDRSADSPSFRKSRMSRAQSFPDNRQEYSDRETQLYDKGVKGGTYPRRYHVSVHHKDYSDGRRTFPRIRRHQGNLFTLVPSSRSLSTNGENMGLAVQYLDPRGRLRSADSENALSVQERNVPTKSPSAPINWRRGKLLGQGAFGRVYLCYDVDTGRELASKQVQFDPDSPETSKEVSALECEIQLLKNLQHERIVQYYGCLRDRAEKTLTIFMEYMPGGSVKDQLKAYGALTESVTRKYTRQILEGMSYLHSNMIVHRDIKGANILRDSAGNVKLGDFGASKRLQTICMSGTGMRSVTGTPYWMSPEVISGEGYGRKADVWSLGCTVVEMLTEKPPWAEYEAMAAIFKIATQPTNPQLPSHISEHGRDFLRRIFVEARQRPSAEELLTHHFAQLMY
# MEKK2mut PB1 HTS: signal of MEK5 binding to mutant human MEKK2 PB1 domain. 290,000 tested, 0.35% active. bead flow cytometry, Alexa488-MEK5 binding to MEKK2 mutant. percent response, % at 10 µM; in the data active = percent response above about 24%, passing the limit was not always enough
# UBC13 polyUb: inhibitors of human UBC13 polyubiquitin chain formation; TR-FRET; inhibition, % at 20 µM; P61088; 330,000 tested, 0.47% active; in the data active = inhibition above about 45%, passing the limit was not always enough
# ATG4B inhibitor: ATG4B (human) cysteine protease inhibition; 340,000 tested, 0.51% active; inhibition, % at 8.33 µM; Q9Y4P1; ATG4B cleavage of LC3-PLA2, NBD-HPC fluorescence, 1 h; in the data active = inhibition above about 40%
# MEKK2wt PB1 HTS: raises or lowers MEK5 binding to wildtype human MEKK2 PB1 domain | Q9Y2U5 | bead flow cytometry, Alexa488-MEK5 binding to MEKK2 WT; actives lie on both sides | binding response (% of control), % at 10 µM | 290,000 tested, 1.1% active | AID 1531; in the data active = binding response below about 67% or above about 130%
# PREPL inh: human PREPL enzyme inhibition; Q4J6C6; recombinant PREPL, fluorescence polarization activity-based probe; inhibition, % at 5.96 µM; 320,000 tested, 0.68% active; AID 2751; in the data active = inhibition above about 43%;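 also: 0% = enzyme with DMSO and 100% = wells lacking enzyme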
# MEKK2wt confirm: raises or lowers MEK5 binding to wildtype human MEKK2, retest; shares compounds with MEKK3 PB1 HTS; binding response (% of control), % at 10 µM; 5,900 tested, 2.4% active; bead flow cytometry, Alexa488-MEK5 binding to MEKK2 WT; actives lie on both sides; in the data active = binding response below about 16% or above about 210%; inactive = in between
# MEKK2mut-MEK5: signal of MEK5 binding to mutant human MEKK2, retest | shares compounds with MEKK3 PB1 HTS | bead flow cytometry, Alexa488-MEK5 binding to MEKK2 mutant | percent response, % at 10 µM | 5,900 tested, 2% active; in the data active = percent response mostly above about 71%, no sharp cut-off; inactive = mostly below about 38%;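 also: higher means compound restores mutant binding toward wildtype level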
# MEKK3-MEK5 inh: MEKK3-MEK5 PB1 inhibition, single concentration confirmation | bead flow cytometry, Alexa488-MEK5 binding to MEKK3; hits give low values | shares compounds with MEKK3 PB1 HTS | 5,900 tested, 1.8% active | AID 1894 | binding response (% of control), % at 10 µM;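 active = binding response below 72% of control, or above a set upper limit, though filed actives all read lower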;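 also: 100% = DMSO only wells and 0% = binding blocked by excess unlabeled MEK5; lower values mean stronger disruption of MEK5 binding to MEKK3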
# Numbers without * were called inactive; x = not tested or not shown; [ ] = remark or other dose.
SMILES,MEKK3 PB1 HTS,MEKK2mut PB1 HTS,UBC13 polyUb,ATG4B inhibitor,MEKK2wt PB1 HTS,PREPL inh,MEKK2wt confirm,MEKK2mut-MEK5,MEKK3-MEK5 inh
COc1cccc(/C(C)=N/NC(=O)c2cc(-c3cccnc3)nc3ccccc23)c1,129*,-1,-5,-10,104,22,102,1,104
O=C(/C=C/c1cccc([N+](=O)[O-])c1)NCCSCc1ccc(Cl)cc1Cl,130*,1,4,3,113,9,121,5,101
CCc1ccc(CCN2C(=O)c3ccccc3C2=O)nc1,75*[inhibitor],-31,3,-1,75,12,97,-4,101
COc1ccc(C)cc1Nc1n[n+](-c2ccccc2)c(-c2cc(OC)c(OC)cc2Br)s1,103,26*,38,6,134*,5,154,40,109
COc1ccccc1CNC(=O)CCNC(=O)Cn1ccc2ccccc2c1=O,102,-2,4,0,103,-4,x,x,x
O=C(O)/C(=C/c1ccco1)NC(=O)c1ccccc1,128*,-1,-2,9,106,-5,116,8,107
CC(=O)Nc1ccc(OC(=O)c2c(-c3ccccc3Cl)noc2C)cc1,144*,1,-8,4,106,-12,102,0,99
COc1cc(CN(C)CC2CCCN(CCc3cccc(C(F)(F)F)c3)C2)ccc1O (stereo unspecified),115,28*,9,-6,156*,4,120,10,99
O=C(CSc1ccc(C(F)(F)F)cc1[N+](=O)[O-])Nc1ccc2ccccc2c1,194*,0,2,26,106,11,96,-6,99
Nc1ccc2nc(-c3ccc(-c4nc5ccc(N)cc5[nH]4)cc3)[nH]c2c1,53*[inhibitor],-26,23,-13,65*[inhibitor],20,81,-17,71*
CCN(CC)C(=O)CC(c1cc(OC)c(OC)c(OC)c1)c1c(OC)cc(OC)c2c(-c3ccccc3)cc(=O)oc12 (stereo unspecified),133*,-2,-5,-9,160*,-14,96,-6,97
O=C1[C@@H]2Cc3c([nH]c4ccccc34)C(c3cccc([N+](=O)[O-])c3)N2C(=O)CN1C1CCN(Cc2ccccc2)CC1 (stereo partly specified),105,13,26,x,125,23,x,x,x
O=C(COC(=O)c1cccc(O)c1)Nc1ccc(N2CCOCC2)cc1,x,x,-4,-5,x,11,x,x,x
CC(=O)OCC(=O)C1=CCC2C3CCC4=CC(=O)C=CC4(C)C3(F)C(OC(C)=O)CC12C (stereo unspecified),62*[inhibitor],-2,-16,-3,37*[inhibitor],4,103,0,102
CC(C)(Oc1ccc(Cl)cc1)C(=O)OCC(=O)NCCc1ccccc1,103,5,12,-1,106,-27,x,x,x
COc1ccc(/C=C(\NC(=O)c2ccccc2)C(=O)NCc2ccco2)cc1OC,104,0,-3,2,105,3,x,x,x
O=C(NN=C1C2CC3CC(C2)CC1C3)c1ccncc1,89,-8,-3,-6,95,3,x,x,x
CCNC(=S)N(CCc1c(C)[nH]c2ccc(C)cc12)Cc1cccnc1,106,12,2,-1,116,9,x,x,x
CC(C)(C)S(=O)N1Cc2cn(Cc3ccccc3)c(=O)cc2[C@@H]1CCO (stereo partly specified),x,x,x,2,x,x,x,x,x
CN(C)CCCN(C(=O)CCOc1ccccc1)c1nc2c(F)cccc2s1,105,41,x,1,146*,x,142,24,106
CCCCN(C(=O)/C=C/c1ccco1)c1c(N)n(CCC)c(=O)[nH]c1=O,105,3,14,3,102,9,x,x,x

# High-throughput results: PubChem BioAssay, several laboratories
